# From PubChem BioAssay (EPA / NIEHS)
# Where a structure was tested more than once in an assay, its records may differ in their call. Activity calls are given as the source filed them. The calls were made as follows: active = hit-call score of the fitted dose curve at least 0.9, where 1 is the maximum; inactive = score below 0.9.
# Target: Hepatocyte nuclear factor 3-beta (Homo sapiens) (UniProt Q9Y261)
# Test: ATG_FoxA2_CIS: Attagene CIS-FACTORIAL HepG2 Assay for human Forkhead box A2 (FOXA2) (AID 2282942)
# Conditions: HepG2 cis-reporter transcription factor activity, 24 h; actives raise or lower the signal
# Description: ATG_CIS is a cell-based, multiplexed-readout assay that uses HepG2, a human liver cell line, with measurements taken at 24 hours after chemical dosing in a 24-well plate.ATG_FoxA2_CIS is one of 52 assay component(s) measured or calculated from the ATG_CIS assay. It is designed to make measurements of mRNA induction, a form of inducible reporter, as detected with fluorescence intensity signals by Reverse transcription polymerase chain reaction (RT-PCR) and Capillary electrophoresis technology.Data from the assay component ATG_FoxA2_CIS was analyzed into 1 assay endpoint. This assay endpoint, ATG_FoxA2_CIS, was analyzed with bidirectional fitting relative to DMSO as the negative control and baseline of activity. Using a type of inducible reporter, measures of mRNA for gain or loss-of-signal activity can be used to understand the reporter gene at the transcription factor-level as they relate to the gene FOXA2. Furthermore, this assay endpoint can be referred to as a primary readout, because this assay has produced multiple assay endpoints where this one serves a reporter gene function. To generalize the intended target to other relatable targets, this assay endpoint is annotated to the dna binding intended target family, where the subfamily is forkhead box protein.
# Human liver HepG2 cells are transiently transfected with multiple reporter transcription units (MRTUs) in 6-well plates using FuGene 6 reagent (Roche; 3 ml FuGene/1 mg DNA). The MRTU constructs are regulated by a cis-regulating element (promoter). […] A major difference between the CIS and TRANS system is that in CIS activities of endogenous TFs are measured, whereas the TRANS assay evaluates changes in activities of exogenous, chimeric NR-Gal4 proteins. […] At the end of 24 hour incubation, total RNA was isolated using TriZol reagent (Invitrogen). The isolated RNA is then reverse-transcribed using oligo(dT) primer and Mo-MLV reverse transcriptase (Invitrogen) with DNAse I (Ambion) treatment for 30 min. The one-tenth of the produced cDNA was amplified by PCR using Taq DNA polymerase (Invitrogen) and two reporter sequence-specific primers. The PCR products were fluorescently labeled by primer extension with 6-arboxyfluorescein (6-FAM) 5'-labeled reporter sequence-specific primer (2 min at 95 C, 20 s at 68 C and 10 min at 72 C) and these products were digested with 5U of HpaI (New England Biolabs) for 2h at 37 C. The fragments were purified using Qiaquick PCR columns (Qiagen), analyzed on an ABI 3130xL genetic analyzer (Applied Biosystems) with peak positions identified by using a set of X-rhodamine (ROX)-labeled MapMarker1000 molecular weight standards (BioVentures). The raw capillary electrophoresis data was processed using Attagraph software (Attagene).
# Sequence of Hepatocyte nuclear factor 3-beta (Homo sapiens) (Q9Y261 whole entry, looked up): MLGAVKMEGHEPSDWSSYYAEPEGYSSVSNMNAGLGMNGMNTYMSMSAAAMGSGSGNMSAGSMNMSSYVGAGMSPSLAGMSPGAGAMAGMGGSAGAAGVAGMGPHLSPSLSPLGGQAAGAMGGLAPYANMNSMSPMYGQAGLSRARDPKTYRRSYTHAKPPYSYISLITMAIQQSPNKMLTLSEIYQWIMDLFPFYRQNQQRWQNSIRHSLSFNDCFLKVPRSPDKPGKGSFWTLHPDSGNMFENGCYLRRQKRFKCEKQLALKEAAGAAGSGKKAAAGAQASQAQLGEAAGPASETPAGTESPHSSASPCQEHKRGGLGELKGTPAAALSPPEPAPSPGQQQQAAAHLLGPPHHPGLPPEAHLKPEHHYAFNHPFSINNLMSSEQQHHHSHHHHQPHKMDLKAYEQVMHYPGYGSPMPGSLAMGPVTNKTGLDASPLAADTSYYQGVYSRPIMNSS
Structure (SMILES),outcome,AC50
O=S(=O)(O)c1ccccc1,inactive,
Clc1ccc(Nc2nnc(Cc3ccncc3)c3ccccc23)cc1,inactive,
CN(C)c1ccc(C(=C2C=CC(=[N+](C)C)C=C2)c2ccccc2)cc1,inactive,1510 nM (active)
c1cc[nH]c1,inactive,
OCC1CCC(CO)CC1 (stereo not given),inactive,
COCC1CCC(CO)CC1 (stereo not given),inactive,
Cc1cncc(C)c1,inactive,
Cc1ccc2ccc3ccc(C)cc3c2c1,inactive,
Oc1ccc(Cc2ccccc2O)cc1,inactive,
O=C1OC(=O)c2cc(-c3ccc4c(c3)C(=O)OC4=O)ccc21,inactive,
O=C(NCc1ncc(C(F)(F)F)cc1Cl)c1c(Cl)cccc1Cl,inactive,
O=P(O)(O)CCC(F)(F)C(F)(F)C(F)(F)C(F)(F)C(F)(F)C(F)(F)C(F)(F)C(F)(F)F,inactive,
C=COC(=O)C(C)(C)CCCCCC,inactive,
FC(F)(F)C1(F)C(F)(F)C(F)(F)C(F)(F)C(F)(C(F)(F)F)C1(F)F (stereo not given),inactive,
O=C(O)C(F)(F)OC(F)(F)C(F)(F)OC(F)(F)C(F)(F)OC(F)(F)C(F)(F)C(F)(F)C(F)(F)F,inactive,
COCN(COC)c1nc(N(COC)COC)nc(N(COC)COC)n1,inactive,
C[C@]12CC[C@@H]3c4ccc(O)cc4CC[C@H]3[C@@H]1C[C@@H](O)[C@@H]2O,inactive,
C=CC(=O)OCC(CO)(COCC(COC(=O)C=C)(COC(=O)C=C)COC(=O)C=C)COC(=O)C=C,inactive,
CCCCCc1ccc(O)cc1,inactive,
Nc1ccc(O)c(C(=O)O)c1,inactive,

Structure (SMILES),outcome,AC50
OCC(CO)(CBr)CBr,inactive,
CCCCCCCCCCCC(=O)O,inactive,
NC(C(F)(F)F)C(F)(F)F,inactive,
CC(=O)Nc1ccc(O)cc1,inactive,
O=CC(F)(F)C(F)(F)C(F)(F)C(F)F,inactive,
CCOC=C(C(=O)OCC)C(=O)OCC,inactive,
CCCCCCCCCCCC(=O)NCCCN(C)C,inactive,
c1ccc(CNc2ncnc3c2ncn3C2CCCCO2)cc1 (stereo not given),inactive,
CCCCC(CC)C(=O)OCCOCCOCCOCCOC(=O)C(CC)CCCC (stereo not given),inactive,
CCCCC(CC)C(=O)O (stereo not given),inactive,
CCOC=O,inactive,
CCC(=O)O,inactive,
CCCCCCCCCCCC[N+](C)(C)Cc1ccccc1,inactive,
Clc1ccc2c(Cl)ccnc2c1,inactive,
CC1CCC(C(=O)O)CC1 (stereo not given),inactive,
FC(F)=C(F)C(F)(F)C(F)(F)C(F)(F)C(F)F,inactive,
Oc1cccc2c(O)cccc12,,85.9 nM (active)
CS(=O)(=O)c1ccc([C@@H](CC2CCCC2)C(=O)Nc2cnccn2)cc1Cl,inactive,
Cc1cc(Cc2cc(C)cc(C(C)(C)C)c2O)c(O)c(C(C)(C)C)c1,,128000 nM (active)
